Inconclusive results are not listed. The source made the active and inactive calls. The call rests on the fitted dose curve; in most records, active means well fitted cell-killing curve with a large enough effect in the repeat runs; inconclusive means weak or mixed curves, or effect the other way; inactive means flat fitted curve, though single readings scatter.

These results are taken from PubChem BioAssay (Tox21).
On the % scale 0 is the no-effect control and ±100 the full control effect; potency means the concentration at half of the fitted maximal effect.

A short description of the assay: Caspase-3/7 induction in HepG2 cells by small molecules, qHTS cell viability counter screen (AID 1346981). Further: nearly all actives have a fitted effect of over 30% in size. The conditions noted are these: CellTiter-Fluor fluorescence, 17 h; series mostly up to 92.4 µM; activity change, negative = cytotoxicity: at the top concentration. The procedure, abridged: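 The parent HepG2 line is plated at 2,000 cells per well and rested 5 hr before compound pinning from DMSO stocks. Following a 16-hr treatment at 37 C, a fluorogenic live-cell substrate (CellTiter-Fluor) reports viability after 1 hr.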
For the molecule `O=NN(CCCl)C(=O)NCCCl`, the “activity change, negative = cytotoxicity” value was 2.28% [at 42.5 µM] (inactive).

On to `O=C(O)CCS`, for which the “activity change, negative = cytotoxicity” value is -1.28% (inactive).

Take `CSSc1ccoc1C`: the “activity change, negative = cytotoxicity” value was -0.805% (inactive).

With `O=C1OC[C@H](Cc2cccc(O)c2)[C@H]1Cc1cccc(O)c1`, the “activity change, negative = cytotoxicity” value is 4.29% [at 42.5 µM] (inactive).

As for `FC(F)(F)C(F)(F)C(F)(F)C(F)(F)CCI`, the “activity change, negative = cytotoxicity” value was 3.7% [at 42.5 µM] (inactive).

On to `CCCCCCCCCCCCCCCC(=O)OCC`, for which the “activity change, negative = cytotoxicity” value was 0.234% (inactive).

As for `Nc1ccc(N=Nc2ccc(N)cc2)cc1`, the Potency is 27.3 µM (active).

As to `CC1C(C)(C)C2=C(C(=O)CCC2)C1(C)C` (stereo unspecified), the “activity change, negative = cytotoxicity” value was -1.87% (inactive).

With `COC(=O)c1sccc1S(N)(=O)=O`, the “activity change, negative = cytotoxicity” value was 4.8% (inactive).

For `CNC1CCCN(c2c(F)cc3c(=O)c(C(=O)O)cn(C4CC4)c3c2OC)C1` (stereo unspecified), the “activity change, negative = cytotoxicity” value is 3.68% [at 42.5 µM] (inactive).

`Nc1ccc(S(=O)(=O)NCc2ccccc2)cc1`: the “activity change, negative = cytotoxicity” value is 0.474% [at 42.5 µM] (inactive).

For the molecule `CCC(Cl)CC(Cl)C(Cl)C(Cl)C(Cl)C(C)Cl` (stereo unspecified), the activity change, negative = cytotoxicity was 1.11% [at 19 µM] (inactive).

On to `CC(C)c1ccc(C#N)cc1`, for which the “activity change, negative = cytotoxicity” value is -1.59% (inactive).

Consider `CC1=CC[C@@]23C[C@@H]1C(C)(C)[C@@H]2CC[C@H]3C`, for which the “activity change, negative = cytotoxicity” value is -2.08% (inactive).

As to `Cc1cccc2sc(N)nc12`, the “activity change, negative = cytotoxicity” value was 1.14% (inactive).

Regarding `CCN(CC)CC(=O)Nc1c(C)cccc1C(=O)OC`, the “activity change, negative = cytotoxicity” value was 5.28% [at 42.5 µM] (inactive).

Regarding `C=CC(=O)NC(C)C`, the “activity change, negative = cytotoxicity” value was 6.13% (inactive).

In the case of `O=C(O)c1cccc(C[C@@H]2COc3ccc(OCc4nc5cc(F)ccc5s4)cc3[C@@H]2O)c1`, the “activity change, negative = cytotoxicity” value was -0.883% (inactive).

As for `CCCCC[C@H](O)/C=C/[C@H]1[C@H](O)CC(=O)[C@@H]1C/C=C\CCCC(=O)O`, the “activity change, negative = cytotoxicity” value is 0.37% [at 42.5 µM] (inactive).

As for `Cc1ccc(N(CC2=NCCN2)c2cccc(O)c2)cc1`, the “activity change, negative = cytotoxicity” value was 2.45% [at 42.5 µM] (inactive).

On to `CC(C)C(=O)OCCOc1ccccc1`, for which the “activity change, negative = cytotoxicity” value is 0.417% (inactive).

Consider `CCCCOCCOC(=O)c1cccnc1`, for which the “activity change, negative = cytotoxicity” value was 2.88% [at 42.5 µM] (inactive).

For `COC(=O)CC(C(C)=O)C(=O)OC` (stereo unspecified), the “activity change, negative = cytotoxicity” value was 1.15% (inactive).

On to `CC(C)(O)c1coc(S(=O)(=O)NC(=O)Nc2c3c(cc4c2CCC4)CCC3)c1`, for which the “activity change, negative = cytotoxicity” value is 6.65% (inactive).

Take `C[C@H](CS)C(=O)N1CCC[C@H]1C(=O)O`: the “activity change, negative = cytotoxicity” value is 4.67% [at 42.5 µM] (inactive).

`CSCC[C@H](NC(=O)[C@H](Cc1c[nH]c2ccccc12)NC(=O)CCNC(=O)OC(C)(C)C)C(=O)N[C@@H](CC(=O)O)C(=O)N[C@@H](Cc1ccccc1)C(N)=O`: the “activity change, negative = cytotoxicity” value was 2.47% [at 42.5 µM] (inactive).
